Results from PubChem BioAssay AID1159580 (chemical genetic matrix, 2015).
The whole screen tested about 5,500 compounds, of which about 2,000 (36%) were called active. Roughly 18% stayed inconclusive and do not appear here. No stated cut-off is given here; in the data, active means normalized growth mostly below about 0.91 (no sharp cut-off); inconclusive means no clear call, values can overlap the other calls; inactive means mostly above about 0.92. This is one part of the list.

Experiment: chemical genetic growth profiling, strain panel (AID 1159580);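 further: tested at 20 µM; growth read once vehicle control cultures reached saturation at 30 °C; 1 = growth at the plate median or of vehicle wells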
Details: growth OD

Measured: normalized growth

NCCC(O)C(=O)NC1CC(N)C(OC2OC(CN)C(O)C(O)C2N)C(OC2OC(CO)C(O)C2O)C1O (stereo unspecified)
inactive: S. cerevisiae deletion strains, locus YAL013W, strain DEP1, stronger effect = lower value 1.04 | S. cerevisiae deletion strains, locus YBR021W, strain FUR4, stronger effect = lower value 0.976 | S. cerevisiae deletion strains, locus YBR229C, strain ROT2, stronger effect = lower value 1 | S. cerevisiae deletion strains, locus YCL029C, strain bik1, stronger effect = lower value 0.994 | S. cerevisiae deletion strains, locus YDL035C, strain GPR1, stronger effect = lower value 0.993 | S. cerevisiae deletion strains, locus YDL074C, strain BRE1, stronger effect = lower value 1.03 | S. cerevisiae deletion strains, locus YDL101C, strain DUN1, stronger effect = lower value 1 | S. cerevisiae deletion strains, locus YDL134C, strain PPH21, stronger effect = lower value 0.999 | S. cerevisiae deletion strains, locus YDL185W, strain tfp1, stronger effect = lower value 0.979 | S. cerevisiae deletion strains, locus YDL192W, strain arf1, stronger effect = lower value 1 | S. cerevisiae deletion strains, locus YDR101C, strain arx1, stronger effect = lower value 1 | S. cerevisiae deletion strains, locus YDR150W, strain NUM1, stronger effect = lower value 0.999 | S. cerevisiae deletion strains, locus YDR162C, strain NBP2, stronger effect = lower value 1.01 | S. cerevisiae deletion strains, locus YDR318W, strain mcm21, stronger effect = lower value 0.992 | S. cerevisiae deletion strains, locus YDR388W, stronger effect = lower value 0.998 | S. cerevisiae deletion strains, locus YDR502C, strain sam2, stronger effect = lower value 1 | S. cerevisiae deletion strains, locus YEL061C, strain CIN8, stronger effect = lower value 1 | S. cerevisiae deletion strains, locus YER110C, stronger effect = lower value 0.988 | S. cerevisiae deletion strains, locus YER155C, strain BEM2, stronger effect = lower value 0.993 | S. cerevisiae deletion strains, locus YER167W, strain BCK2, stronger effect = lower value 0.978 | S. cerevisiae deletion strains, locus YGL078C, strain dbp3, stronger effect = lower value 0.999 | S. cerevisiae deletion strains, locus YGL086W, strain mad1, stronger effect = lower value 0.989 | S. cerevisiae deletion strains, locus YGL248W, strain PDE1, stronger effect = lower value 0.994 | S. cerevisiae deletion strains, locus YGR078C, strain PAC10, stronger effect = lower value 1.01 | S. cerevisiae deletion strains, locus YGR135W, strain pre9, stronger effect = lower value 1.02 | S. cerevisiae deletion strains, locus YGR229C, strain SMI1, stronger effect = lower value 1.02 | S. cerevisiae deletion strains, locus YGR252W, strain gcn5, stronger effect = lower value 0.994 | S. cerevisiae deletion strains, locus YHR030C, strain SLT2, stronger effect = lower value 0.983 | S. cerevisiae deletion strains, locus YHR079C, strain IRE1 (second series), stronger effect = lower value 0.99 | S. cerevisiae deletion strains, locus YHR094C, strain hxt1, stronger effect = lower value 0.989 | S. cerevisiae deletion strains, locus YHR129C, strain ARP1, stronger effect = lower value 0.992 | S. cerevisiae deletion strains, locus YHR200W, strain rpn10, stronger effect = lower value 0.994 | S. cerevisiae deletion strains, locus YIL066C, strain RNR3, stronger effect = lower value 0.999 | S. cerevisiae deletion strains, locus YIL073C, strain SPO22, stronger effect = lower value 0.9 | S. cerevisiae deletion strains, locus YIL125W, strain kgd1, stronger effect = lower value 0.995 | S. cerevisiae deletion strains, locus YIR030C, strain dcg1, stronger effect = lower value 0.993 | S. cerevisiae deletion strains, locus YJL095W, strain BCK1, stronger effect = lower value 1.06 | S. cerevisiae deletion strains, locus YJL134W, strain LCB3, stronger effect = lower value 0.989 | S. cerevisiae deletion strains, locus YJL168C, strain set2, stronger effect = lower value 0.991 | S. cerevisiae deletion strains, locus YJL187C, strain SWE1 (second series), stronger effect = lower value 0.994 | S. cerevisiae deletion strains, locus YJR043C, strain POL32, stronger effect = lower value 1.04 | S. cerevisiae deletion strains, locus YJR075W, strain HOC1, stronger effect = lower value 1.02 | S. cerevisiae deletion strains, locus YKL009W, strain mrt4, stronger effect = lower value 0.978 | S. cerevisiae deletion strains, locus YKL068W, stronger effect = lower value 0.987 | S. cerevisiae deletion strains, locus YKL085W, strain MDH1 (second series), stronger effect = lower value 0.972 | S. cerevisiae deletion strains, locus YKL085W, strain MDH1, stronger effect = lower value 0.972 | S. cerevisiae deletion strains, locus YKL190W, strain CNB1, stronger effect = lower value 0.99 | S. cerevisiae deletion strains, locus YKR001C, strain vps1, stronger effect = lower value 1 | S. cerevisiae deletion strains, locus YLR039C, strain RIC1, stronger effect = lower value 1.02 | S. cerevisiae deletion strains, locus YLR058C, strain SHM2, stronger effect = lower value 0.986 | S. cerevisiae deletion strains, locus YLR102C, strain apc9, stronger effect = lower value 0.989 | S. cerevisiae deletion strains, locus YLR262C, strain YPT6, stronger effect = lower value 0.985 | S. cerevisiae deletion strains, locus YLR268W, strain sec22, stronger effect = lower value 1.02 | S. cerevisiae deletion strains, locus YLR330W, strain CHS5, stronger effect = lower value 0.981 | S. cerevisiae deletion strains, locus YLR342W, strain FKS1 (second series), stronger effect = lower value 0.968 | S. cerevisiae deletion strains, locus YLR371W, strain rom2, stronger effect = lower value 0.978 | S. cerevisiae deletion strains, locus YLR418C, strain cdc73, stronger effect = lower value 1.02 | S. cerevisiae deletion strains, locus YML016C, strain PPZ1, stronger effect = lower value 0.991 | S. cerevisiae deletion strains, locus YML032C, strain rad52, stronger effect = lower value 0.998 | S. cerevisiae deletion strains, locus YML124C, strain tub3, stronger effect = lower value 1 | S. cerevisiae deletion strains, locus YMR078C, strain ctf18, stronger effect = lower value 0.997 | S. cerevisiae deletion strains, locus YMR223W, strain ubp8, stronger effect = lower value 0.995 | S. cerevisiae deletion strains, locus YMR263W, strain SAP30, stronger effect = lower value 1.01 | S. cerevisiae deletion strains, locus YMR307W, strain GAS1, stronger effect = lower value 0.99 | S. cerevisiae deletion strains, locus YNL067W, strain RPL9B, stronger effect = lower value 1.03 | S. cerevisiae deletion strains, locus YNL128W, strain TEP1, stronger effect = lower value 1.02 | S. cerevisiae deletion strains, locus YNL153C, strain GIM3, stronger effect = lower value 1.01 | S. cerevisiae deletion strains, locus YNL233W, strain BNI4, stronger effect = lower value 1 | S. cerevisiae deletion strains, locus YNL250W, strain rad50, stronger effect = lower value 0.991 | S. cerevisiae deletion strains, locus YNL271C, strain bni1, stronger effect = lower value 0.983 | S. cerevisiae deletion strains, locus YNL298W, strain CLA4, stronger effect = lower value 1.01 | S. cerevisiae deletion strains, locus YNL307C, strain MCK1, stronger effect = lower value 0.997 | S. cerevisiae deletion strains, locus YNL322C, strain KRE1, stronger effect = lower value 0.997 | S. cerevisiae deletion strains, locus YNR052C, strain pop2, stronger effect = lower value 0.994 | S. cerevisiae deletion strains, locus YOL006C, strain TOP1, stronger effect = lower value 1.05 | S. cerevisiae deletion strains, locus YOL012C, strain htz1 0.88 | S. cerevisiae deletion strains, locus YOL147C, strain pex11, stronger effect = lower value 0.994 | S. cerevisiae deletion strains, locus YOR061W, strain CKA2, stronger effect = lower value 0.999 | S. cerevisiae deletion strains, locus YOR069W, strain VPS5, stronger effect = lower value 1.01 | S. cerevisiae deletion strains, locus YOR136W, strain idh2, stronger effect = lower value 0.993 | S. cerevisiae deletion strains, locus YOR144C, strain elg1, stronger effect = lower value 0.995 | S. cerevisiae deletion strains, locus YOR184W, strain ser1, stronger effect = lower value 0.982 | S. cerevisiae deletion strains, locus YOR316C, strain cot1, stronger effect = lower value 0.987 | S. cerevisiae deletion strains, locus YPL055C, strain LGE1, stronger effect = lower value 1.04 | S. cerevisiae deletion strains, locus YPL241C, strain CIN2, stronger effect = lower value 1.01 | S. cerevisiae deletion strains, locus YPR119W, strain clb2, stronger effect = lower value 0.993 | S. cerevisiae deletion strains, locus YPR141C, strain kar3, stronger effect = lower value 0.992 | S. cerevisiae deletion strains, locus YPR163C, strain tif3, stronger effect = lower value 1 | S. cerevisiae deletion strains, locus YPR167C, strain met16, stronger effect = lower value 0.994 | S. cerevisiae deletion strains, strain wtn01, stronger effect = lower value 0.993 | S. cerevisiae strains, strain wild type, stronger effect = lower value 0.992
